Several values for one entry are separate records, joined by “and”; a condition that tells them apart may be missing. Identical values can stand only once. Results filed as inconclusive are left out. Unmarked numbers belong to inactive results. Activity calls are given as the source filed them. The call rests on the fitted dose curve; in most records, active means well fitted curve in the direction sought with a large enough effect in the repeat runs; inconclusive means weak or mixed curves; inactive means no such curve, though single readings can be large; an effect the other way counts as inactive or inconclusive.
experiment: qHTS RealTime-Glo MT Cell Viability Assay in HEK293 cells - 40 hour (AID 1224874); conditions: RealTime-Glo luminescence; max response: active compounds read low; further: nearly all actives have a fitted effect of over 50% in size
How it was run: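 600 cells/well were plated with the nonlytic NanoLuc/prosubstrate reagent, pre-incubated 5 h, then given 23 nL of compound in DMSO. Incubation at 37 C for 40 h, with luminescence from viable-cell-reduced substrate read repeatedly from 0 h.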
On the % scale 0 is the no-effect control and ±100 the full control effect.

Row | Structure (SMILES) | max response
1 | CCCCC(CC)COC(=O)c1ccc(C(=O)OCC(CC)CCCC)c(C(=O)OCC(CC)CCCC)c1 (stereo unspecified) | 0.196% and 3.66%
2 | C=C(C)C(=O)OCC1CO1 (stereo unspecified) | 9.74% and -15.3%
3 | CCOC(=S)S | 6.71% and 5.31%
4 | CCN(CC)N=O | -2.46% and 23.7%
5 | COc1ccc(C(CN(C)C)C2(O)CCCCC2)cc1 (stereo unspecified) | -15.6% and -9.44%
6 | CCCCCCCCCCCOC(=O)c1ccccc1C(=O)OCCCCCCCCCCC | 1.36% and 2.6%
7 | c1ccc(P(c2ccccc2)c2ccccc2)cc1 | -31.4%
8 | Cc1ccc(OP(=O)(Oc2ccc(C)cc2)Oc2ccc(C)cc2)cc1 | -19.7%
9 | COc1ccc(C=O)cc1 | 7.64% and 1.9%
10 | CNC(=O)Oc1cccc2c1OC(C)(C)O2 | -0.755% and 5.29%
11 | O=C1C=CC(=O)C=C1 | 13.4%
12 | C=CC(=O)OCCO | 4.73% and 14.7%
13 | CCN(CC)C(=O)/C(Cl)=C(\C)OP(=O)(OC)OC | -0.126% and -1.25%
14 | Nc1cccnc1 | 2.11% and -8.29%
15 | Nc1ccc(Cl)c(Cl)c1 | 0.648%
16 | CCCCN(CC)c1c([N+](=O)[O-])cc(C(F)(F)F)cc1[N+](=O)[O-] | -1.03% and 20.2%
17 | CCC(CC)Nc1c([N+](=O)[O-])cc(C)c(C)c1[N+](=O)[O-] | 7.22%
18 | CCCCCCCCOC(=O)c1ccccc1C(=O)OCCCCCCCC | 2.33% and -2.33%
19 | C1=Cc2cccc3cccc1c23 | -3.56% and 0.553%

Row | Structure (SMILES) | max response
20 | CCOCN(C(=O)CCl)c1c(C)cccc1CC | -23.6% and -0.0681%
21 | CCN(CC)C(=O)SCc1ccc(Cl)cc1 | -8.77% and 0.16%
22 | COP(=S)(OC)Oc1cc(Cl)c(Cl)cc1Cl | -10.5% and -1.54%
23 | C[C@]12CCC(=O)C(O)=C1CC[C@@H]1[C@@H]2CC[C@]2(C)C(=O)CC[C@@H]12 | -15.6%
24 | O=[N+]([O-])c1cccc2ccccc12 | 3.63% and 7.21%
25 | N#Cc1cc(Br)c(O)c(Br)c1 | -28.3% and -19.4%
26 | CCc1cccc(CC)c1N(COC)C(=O)CCl | -25.5%
27 | CCOc1cc(C=O)ccc1O | 4.96% and 4.75%
28 | N#CC(Br)Br | -17% and 1.39%
29 | Clc1nc(Cl)nc(Cl)n1 | 10.8% and -11.8%
30 | COP(=O)(OC)OC | 4.65%
31 | CC(O)CCO (stereo unspecified) | -0.607% and 26.7%
32 | CCN(N=O)C(N)=O | 4.37% and -1.44%
33 | NNC(=S)NN | 7.14% and 10.3%
34 | OCC(O)CO | -4.06% and 6%
35 | S=C1NCCN1 | 5.45% and 5.82%
36 | CC(C)c1ccc(CO)cc1 | 0.21% and 0.88%
37 | Oc1cc(Cl)c(Cl)cc1Cl | -18.2% and -12.4%
38 | CC(C)(OOC(C)(C)c1ccccc1)c1ccccc1 | -13.8% and -15.4%

experiment: A CellTox Green Cytotoxicity Assay to monitor cytotoxicity in HEK293 cells - 24 hour (AID 1224875); conditions: CellTox Green fluorescence; series mostly up to 76.8 µM; further: nearly all actives have a fitted effect of over 45% in size; further: potency means the concentration at half of the fitted maximal effect
How it was run: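 HEK293 cells, 600/well, were preincubated 5 hours and then exposed to compounds at 37 C for up to 40 hours. A cell-impermeant cyanine dye staining dead-cell DNA was read by fluorescence at 0, 8, 16, 24, 32 and 40 h time points.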

Row | Structure (SMILES) | Potency
39 | CCCCC(CC)COC(=O)c1ccc(C(=O)OCC(CC)CCCC)c(C(=O)OCC(CC)CCCC)c1 (stereo unspecified) | inactive
40 | C=C(C)C(=O)OCC1CO1 (stereo unspecified) | inactive
41 | CCOC(=S)S | inactive
42 | CCN(CC)N=O | inactive
43 | COc1ccc(C(CN(C)C)C2(O)CCCCC2)cc1 (stereo unspecified) | inactive
44 | CCCCCCCCCCCOC(=O)c1ccccc1C(=O)OCCCCCCCCCCC | inactive
45 | c1ccc(P(c2ccccc2)c2ccccc2)cc1 | inactive
46 | Cc1ccc(OP(=O)(Oc2ccc(C)cc2)Oc2ccc(C)cc2)cc1 | inactive
47 | COc1ccc(C=O)cc1 | inactive
48 | CNC(=O)Oc1cccc2c1OC(C)(C)O2 | inactive
49 | O=C1C=CC(=O)C=C1 | inactive
50 | C=CC(=O)OCCO | inactive
51 | CCN(CC)C(=O)/C(Cl)=C(\C)OP(=O)(OC)OC | inactive
52 | Nc1cccnc1 | inactive
53 | Nc1ccc(Cl)c(Cl)c1 | inactive
54 | CCCCN(CC)c1c([N+](=O)[O-])cc(C(F)(F)F)cc1[N+](=O)[O-] | inactive
55 | CCC(CC)Nc1c([N+](=O)[O-])cc(C)c(C)c1[N+](=O)[O-] | inactive
56 | CCCCCCCCOC(=O)c1ccccc1C(=O)OCCCCCCCC | inactive
57 | C1=Cc2cccc3cccc1c23 | 49 µM (active)

Row | Structure (SMILES) | Potency
58 | CCOCN(C(=O)CCl)c1c(C)cccc1CC | inactive
59 | CCN(CC)C(=O)SCc1ccc(Cl)cc1 | inactive
60 | COP(=S)(OC)Oc1cc(Cl)c(Cl)cc1Cl | inactive
61 | C[C@]12CCC(=O)C(O)=C1CC[C@@H]1[C@@H]2CC[C@]2(C)C(=O)CC[C@@H]12 | inactive
62 | O=[N+]([O-])c1cccc2ccccc12 | inactive
63 | N#Cc1cc(Br)c(O)c(Br)c1 | inactive
64 | CCc1cccc(CC)c1N(COC)C(=O)CCl | inactive
65 | CCOc1cc(C=O)ccc1O | inactive
66 | N#CC(Br)Br | inactive
67 | Clc1nc(Cl)nc(Cl)n1 | inactive
68 | COP(=O)(OC)OC | inactive
69 | CC(O)CCO (stereo unspecified) | inactive
70 | CCN(N=O)C(N)=O | inactive
71 | NNC(=S)NN | inactive
72 | OCC(O)CO | inactive
73 | S=C1NCCN1 | inactive
74 | CC(C)c1ccc(CO)cc1 | inactive
75 | Oc1cc(Cl)c(Cl)cc1Cl | inactive
76 | CC(C)(OOC(C)(C)c1ccccc1)c1ccccc1 | 48.3 µM (active) and 49 µM (active)
